High-throughput results as filed in PubChem.
Sampled rows, rich in hits. Any-hit rate of the full collection: about 0.74%.
Mtb UGM inh = M. tuberculosis UGM enzyme inhibitors, primary screen, biochemical, fluorescence polarization, single point | purified UGM, fluorescence polarization probe displacement | inhibition, % at 10 µM | 320,000 tested, 0.06% active | AID 504406, 2011; in the data active = inhibition above about 10%, passing the limit was not always enough
Rv3671c inh = Rv3671c serine protease inhibitors, primary screen, biochemical, fluorescence polarization, M. tuberculosis H37Rv; 320,000 tested, 0.048% active; inhibition, % at 5.96 µM; in the data active = inhibition above about 38%;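 also: extracellular domain of Rv3671c used as enzyme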
Vc quorum ag-1 = inducers of Vibrio cholerae quorum light production without autoinducers, primary screen, BH1578 luxS cqsA deficient, single point | AID 588436, 2011 | activation, % at 18.7 µM | 350,000 tested, 0.16% active | V. cholerae BH1578 lux reporter, luminescence, 6 h; in the data active = activation mostly above about 9.7%, no sharp cut-off
FadD28 FP inh = inhibitors of FadD28 bisubstrate probe binding, primary screen, biochemical, fluorescence polarization, single point. 360,000 tested, 0.22% active. inhibition, % at 12.5 µM. AID 588549, 2011; in the data active = inhibition above about 8.5%, passing the limit was not always enough
MazF activator = activators of E. coli MazEF toxin-antitoxin RNase, primary screen, biochemical, fluorescence, uHTS; Endoribonuclease toxin MazF (Escherichia coli (strain K12)), P0AE70; FAM/BHQ RNA-DNA oligo cleavage fluorescence, 5 h; activation, % at 20 µM; 350,000 tested, 0.32% active; AID 504720, 2011; in the data active = activation above about 50%
Target sequence (P0AE70 whole entry, looked up): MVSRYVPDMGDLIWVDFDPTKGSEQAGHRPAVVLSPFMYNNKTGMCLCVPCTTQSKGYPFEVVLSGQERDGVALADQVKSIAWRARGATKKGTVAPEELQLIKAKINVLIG
Mtb bLac sens = beta-lactam sensitization of Mtb H37Rv, H37Rv; M. tuberculosis H37Rv growth with meropenem, percent inhibition; inhibition, % at 25 µM; 330,000 tested, 0.27% active;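 also: growth measured after seven days incubation then overnight dye step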
Vc quorum ag-2 = V. cholerae lux activation without autoinducers – BH1578 luxS cqsA deficient, cherry-pick, plate reader, dose response; shares compounds with Vc quorum ag-1; V. cholerae BH1578 lux reporter, luminescence, 6 h; activation, % at 50 µM; 620 tested, under 10 active; AID 602243, 2012
Numbers stand for hits; . = inactive; / = not tested or not shown; + = active, no number. Unless noted, no rule for the calls is given here.

SMILES | Mtb UGM inh | Rv3671c inh | Vc quorum ag-1 | FadD28 FP inh | MazF activator | Mtb bLac sens | Vc quorum ag-2
Cc1ccc(N(CC2CO2)S(=O)(=O)c2ccc([N+](=O)[O-])cc2)cc1 (stereo not given) | . | . | . | . | . | . | /
COc1ccccc1NC(=O)COC(=O)c1ccc2c(c1)OCCO2 | . | . | 52 | . | . | . | .
CCCNC(=O)c1ccc(N2CCC3(CC2)CC(c2ccccc2)=NO3)c(NC(=O)Cc2ccc(F)cc2)c1 | . | . | . | . | . | . | /
COc1cc(OC)c(OC)cc1CNC(C)C(O)c1ccccc1 (stereo not given) | . | . | . | . | . | . | .
O=C(Nc1cccc(-c2ccc(N3CCOCC3)nn2)c1)c1ccccc1Cl | . | . | . | . | . | . | .
COc1ccccc1NC(=O)COC(=O)c1cn(C)c2ccccc12 | . | . | + | . | . | . | .
CSc1nc(C)cc(OCC(=O)N2CCOCC2)n1 | . | . | 32 | . | . | . | .
O=C1C2C3C=CC(CC3)C2C(=O)N1c1ccccc1F (stereo not given) | . | . | . | / | . | . | /
CCn1c(SCC(=O)OC2CCCCC2)nnc1-c1ccncc1 | . | . | 17 | . | . | . | .
CCOc1ccc(OCCCC(=O)N(CC)CC(=O)Nc2c(F)cccc2F)cc1 | . | . | . | . | . | . | /
COc1cccc(N=Nc2c(N)[nH]n3c(=O)cc(-c4ccccc4)nc23)c1 | . | . | . | . | . | . | /
CC1(C(=O)NS(=O)(=O)Cc2cccc(Cl)c2)CCN1C(=O)CC1CCCC1 (stereo not given) | / | / | . | . | / | / | /
